The results in this text go back to PubChem BioAssay (Tox21).

The nature of test [1]: cAMP Responsive Elements (CRE) small molecule antagonists, cell-based qHTS assay: qHTS cell viability counter screen (AID 2060913). Note: nearly all actives have a fitted effect of over 40% in size. Summed up:
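Cytotoxicity counter screen multiplexed with the CRE-bla antagonist read: HEK293T cells in DMEM with dialyzed FBS and 25 mM HEPES were treated 3 hrs under 0.25 uM final NKH477, then viability measured by CellTiter-Glo luminescence.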

The nature of test [2]: cAMP Responsive Elements (CRE) small molecule agonists, cell-based qHTS assay: qHTS cell viability counter screen (AID 2060914). Note: nearly all actives have a fitted effect of over 50% in size. Summed up: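 Cytotoxicity counter screen multiplexed with the CRE-bla reporter assay in HEK 293T cells: 3 h compound exposure at 37 °C, followed by CellTiter-Glo luminescence measured in the same wells.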

Inconclusive results are not listed. Unmarked numbers belong to inactive results. The source made the active and inactive calls. Calls come from the whole dose curve; as a rule, active = well fitted cell-killing curve with a large enough effect in the repeat runs; inconclusive = weak or mixed curves, or effect the other way; inactive = flat fitted curve, though single readings scatter.
% is set by controls: 0 for no effect and ±100 for the full control effect.

As for `CCCCCC(C)O` (stereo unspecified), the Potency entry in test [1] and in test [2] was “inactive” throughout.
Regarding `CNCCCCOc1ccccc1Cc1ccccc1`, the Potency result in test [1] and in test [2] was “inactive” each time.
For `CSCC[C@H](NC(=O)[C@H](Cc1c[nH]c2ccccc12)NC(=O)CCNC(=O)OC(C)(C)C)C(=O)N[C@@H](CC(=O)O)C(=O)N[C@@H](Cc1ccccc1)C(N)=O`, the Potency entry in test [1] and in test [2] was “inactive” throughout.
Take `CC(C)[C@@H]1CC[C@@H](C)C[C@H]1O`: the Potency entry in test [1] and in test [2] was “inactive” in each case.
On to `Cc1ccc(Nc2nccc(N(C)c3ccc4c(C)n(C)nc4c3)n2)cc1S(N)(=O)=O`, for which the Potency result in test [1] and in test [2] was “inactive” each time.
With `Cc1ccc(Cl)cc1N`, the Potency entry in test [1] and in test [2] was “inactive” in each case.
Take `CCC(O)OC(O)CC` (stereo unspecified): the Potency result in test [1] and in test [2] was “inactive” throughout.
Regarding `OC[C@H]1O[C@@](CO)(O[C@H]2O[C@H](CO)[C@@H](O)[C@H](O)[C@H]2O)[C@@H](O)[C@@H]1O`, the Potency entry in test [1] and in test [2] was “inactive” throughout.
Turning to `Cc1cc(O)c(C(C)C)cc1Cl`, the Potency result in test [1] and in test [2] was “inactive” each time.
On to `OC[C@H]1O[C@@H](O[C@@H]2[C@@H](CO)O[C@](O)(CO)[C@H]2O)[C@H](O)[C@@H](O)[C@H]1O`, for which the Potency result in test [1] and in test [2] was “inactive” in each case.
As for `O=C(O)c1ccc2c(c1)nc(C(=O)NC1CCN(C3CC3)CC1)n2Cc1cc(-c2ccc(Cl)s2)on1`, the viability change, negative = cytotoxic in test [1] is -0.942% [at 18.9 µM]. Further, the activity change, negative = cytotoxicity in test [2] was -9.02% [at 18.9 µM].
Turning to `CCCCOCCOC(=O)COc1cc(Cl)c(Cl)cc1Cl`, the Potency entry in test [1] and in test [2] was “inactive” in each case.
For `Cc1c(N(C)CS(=O)(=O)O)c(=O)n(-c2ccccc2)n1C`, the Potency result in test [1] and in test [2] was “inactive” in each case.
Take `Oc1ccc(Cl)c2cccnc12`: the Potency result in test [1] and in test [2] was “inactive” in each case.
`O=C1c2ccccc2C(=O)C1c1ccccc1`: the Potency result in test [1] and in test [2] was “inactive” each time.
Turning to `CCOC(=O)[C@H](CCc1ccccc1)N[C@@H](C)C(=O)N1Cc2ccccc2C[C@H]1C(=O)O`, the Potency entry in test [1] and in test [2] was “inactive” throughout.
As for `CCCCCc1cccc(=O)o1`, the Potency entry in test [1] and in test [2] was “inactive” in each case.
For the compound `NCc1ccccc1Sc1ccccc1CO`, the Potency entry in test [1] and in test [2] was “inactive” throughout.
Regarding `CCCC(C)C(=O)OCC` (stereo unspecified), the Potency entry in test [1] and in test [2] was “inactive” in each case.
Regarding `CCCCOCCOC(=O)COc1nc(Cl)c(Cl)cc1Cl`, the Potency entry in test [1] and in test [2] was “inactive” each time.
As for `NC(=S)NC(N)=S`, the Potency result in test [1] and in test [2] was “inactive” in each case.
In the case of `O=C1OC(c2ccc(O)cc2)(c2ccc(O)cc2)c2ccccc21`, the Potency result in test [1] and in test [2] was “inactive” each time.
Turning to `NC(=O)C(c1ccccc1)(c1ccccc1)[C@@H]1CCN(CCc2ccc3c(c2)CCO3)C1`, the Potency entry in test [1] and in test [2] was “inactive” throughout.
With `CCCCCCCC(=O)OCCCCCC`, the Potency result in test [1] and in test [2] was “inactive” each time.
For the compound `CN(C)CCCCl`, the Potency entry in test [1] and in test [2] was “inactive” in each case.
Consider `COC(=O)/C=C\C(=O)OC`, for which the Potency result in test [1] and in test [2] was “inactive” each time.
`N#Cc1ccccc1`: the Potency entry in test [1] and in test [2] was “inactive” each time.
In the case of `CCCCCC[C@@H](O)C/C=C\CCCCCCCC(=O)OCC(O)CO` (stereo partly specified), the Potency entry in test [1] and in test [2] was “inactive” throughout.
Take `CC(C)N(C)C`: the Potency result in test [1] and in test [2] was “inactive” each time.
On to `CC1(C)CO[C@@H](CC(=O)O)CN1`, for which the Potency entry in test [1] and in test [2] was “inactive” each time.
`CN(C)CCOC(c1ccccc1)c1ccc(Br)cc1` (stereo unspecified): the Potency entry in test [1] and in test [2] was “inactive” throughout.
For the compound `CC(=O)OC1CCCCC1C(C)(C)C` (stereo unspecified), the Potency entry in test [1] and in test [2] was “inactive” in each case.
Consider `O=C(OCCOCCOCCOC(=O)c1ccccc1)c1ccccc1`, for which the Potency result in test [1] and in test [2] was “inactive” in each case.
As to `N#Cc1ccc(CC(=O)c2cccc(C(F)(F)F)c2)cc1`, the Potency result in test [1] and in test [2] was “inactive” in each case.
Consider `Nc1ccccc1Nc1ccccc1`, for which the Potency entry in test [1] and in test [2] was “inactive” throughout.
As to `CCOCC(C)O` (stereo unspecified), the Potency result in test [1] and in test [2] was “inactive” throughout.
With `Nc1ccc(/C=C/c2ccc(N)cc2S(=O)(=O)O)c(S(=O)(=O)O)c1`, in test [1], the viability change, negative = cytotoxic is 3.88% [at 0.349 µM]. In test [2], the activity change, negative = cytotoxicity is 6.77% [at 0.349 µM].
Take `O=C(O)CCS`: the Potency result in test [1] and in test [2] was “inactive” throughout.
`CCO[Si](CCC#N)(OCC)OCC`: the Potency result in test [1] and in test [2] was “inactive” in each case.
Take `CC(C)C[P+](C)(CC(C)C)CC(C)C`: the Potency entry in test [1] and in test [2] was “inactive” in each case.
As for `Clc1cc(Cl)c(-c2c(Cl)c(Cl)cc(Cl)c2Cl)cc1Cl`, the Potency entry in test [1] and in test [2] was “inactive” each time.
`C=C(C)C1CC=C(C)CC1` (stereo unspecified): the Potency entry in test [1] and in test [2] was “inactive” each time.
`S=C(NC1CCCCC1)NC1CCCCC1`: the Potency entry in test [1] and in test [2] was “inactive” in each case.
